Reference: PubChem BioAssay
Activity calls are given as the source filed them.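 The calls were made as follows, unless noted: active = visually confirmed hit in the image check and inhibition above 20%; inconclusive = visually confirmed hit but inhibition not above 20%; inactive = no visual hit in the image check.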

test system: not listed separately; assay: endothelial E-selectin expression blockers – imaging, HUVEC, immunofluorescence, MLSMR starter and 10KST1 sets, primary screen (AID 487); conditions: HUVEC TNFalpha-induced E-selectin immunofluorescence imaging, at 2 µM; inhibition: stronger effect = higher value; nuclei count: measured here: cell number, toxicity;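 as to inhibition: signal is fraction of cell area covered by stained E-selectin grains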;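 as to nuclei count: 100% = median nuclei count of all wells on the same plate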

Structure (SMILES) | inhibition | nuclei count [%]
Cc1cc(C)n(C(=O)C23CC4CC(CC(C4)C2)C3)n1 | -12% (inactive) | 89.4
Nc1nc2n(n1)C(c1cccc(Cl)c1)CC(c1ccc(F)cc1)N2 (stereo not given) | -13.6% (inactive) | 106
O=C(Nc1ccc(N2CCCC2)cc1)c1ccc(Br)o1 | -59.6% (inactive) | 94.7
CCOC(=O)c1cccc(NC(=O)C2CCN(S(=O)(=O)c3cccs3)CC2)c1 | -45.4% (inactive) | 128
CC(=O)C1=C(C)OC(N)=C(C#N)C1c1ccncc1 (stereo not given) | 39.3% (inactive) | 112
O=C(CN1CCN(C2CCCCC2)CC1)Nc1ccccc1-c1ccccc1 | -7.3% (inactive) | 105
CC1(C)Cc2c(c(=S)nc(-c3ccccc3)n2CCO)CO1 | 41.7% (inactive) | 93.9
COCCCNC(=O)CC1Oc2ccccc2NC1=O (stereo not given) | -48.7% (inactive) | 112
CC1(C)CC(=O)CC(C)(C)N1OC(=O)c1ccccn1 | -4.9% (inactive) | 102
O=C1OC(N2CCN(c3ccccn3)CC2)c2ccccc21 (stereo not given) | 34.3% (inactive) | 88.3
c1cncc(-c2nc3c4ccccc4nc(N4CCC(N5CCCCC5)CC4)n3n2)c1 | -5.9% (inactive) | 98.2
C=Cn1c(N2CCOCC2)nc2c1c(=O)[nH]c(=O)n2C | 21.8% (inactive) | 115
CC(C)(C)C1=Nn2c(nnc2-c2n[nH]c3c2CCC3)SC1 | -30.7% (inactive) | 87.6
CCCCc1nc2ccccc2n2cc3c(=O)n(C)c(=O)n(C)c3c12 | -48.7% (inactive) | 104
O=C(NC1CCCCC1)N(Cc1ccc(F)cc1)Cc1nc2ccccc2c(=O)[nH]1 | -71.7% (inactive) | 99
Cc1ccc(S(=O)(=O)CC(=O)N2CCCCCC2)cc1 | -33% (inactive) | 112
O=C(NCC1COc2ccccc2O1)c1ccc(NC(=O)c2ccco2)cc1 (stereo not given) | -120% (inactive) | 120
CCOC(=O)N1CCN(Cc2nc3c(c(=O)[nH]c(=O)n3C)n2Cc2cc(C)ccc2C)CC1 | -103% (inactive) | 119
CCOC(=O)N1CCC(N2C(=O)c3ccccc3C2Nc2cccnc2)CC1 (stereo not given) | -11.7% (inactive) | 117
O=c1/c(=C/c2ccco2)sc2nc(-c3ccccc3Br)nn12 | -34.7% (inactive) | 118

Structure (SMILES) | inhibition | nuclei count [%]
CCOc1cc(NC(=O)c2ccccn2)c(OCC)cc1NC(=O)CC(C)C | -76.1% (inactive) | 119
CC1(C)CC(=O)C=C(NCCN2CCN(C(=O)Nc3ccccc3)CC2)C1 | -2.1% (inactive) | 109
Cc1ccccc1CN1CCN(C(=O)c2cccc(F)c2)CC1 | 2.5% (inactive) | 119
Cn1c(=O)[nH]c(=O)c2c1nc(N1CCCCCC1)n2CCCSc1nc2ccccc2o1 | -64.8% (inactive) | 98.7
COc1cccc(C2CC(c3ccccc3)n3ncnc3N2)c1 (stereo not given) | 17.4% (inactive) | 82
C=CCNC(=O)c1ccc(Cl)cc1Cl | -31.6% (inactive) | 91.8
COc1ccccc1NC(=O)NC1(C(=O)N2CCC(O)CC2)CCCCC1 | 1.6% (inactive) | 94
Nc1scc(-c2ccncc2)c1Cl | -2.4% (inactive) | 107
CC1CCCN(S(=O)(=O)c2ccc(C(=O)Nc3nnc(-c4ccccc4Cl)o3)cc2)C1 (stereo not given) | -16.5% (inactive) | 110
CCOc1ccccc1OCCn1nnc2ccccc21 | -6.1% (inactive) | 109
COc1ccc(CCN2C(=O)CCC2(C)C(=O)NCc2cccnc2)cc1OC (stereo not given) | -83.9% (inactive) | 97.9
COC(=O)c1ccccc1S(=O)(=O)N(CCCO)Cc1cc2c(C)ccc(C)c2[nH]c1=O | -55.4% (inactive) | 120
CCCCn1c(CN(C)Cc2ccccc2)nc2c1c(=O)n(C)c(=O)n2C | 16.4% (inactive) | 103
CCn1c(SCC(=O)c2ccc(Cl)cc2)nnc1-c1ccoc1C | -69.1% (inactive) | 108
Cn1c(=N)c(S(=O)(=O)c2ccccc2)cc2c(=O)n3ccccc3nc21 | -85.8% (inactive) | 235
CN(CC(=O)N1CCCCC1)S(=O)(=O)c1cccc2cccnc12 | -53.1% (inactive) | 124
O=C(NCc1ccc2c(c1)OCO2)C1CCC(CNc2c(N3CCCCC3)c(=O)c2=O)CC1 (stereo not given) | 11.9% (inactive) | 104
Cn1c(=O)c2c(nc(NCC3CCCO3)n2C)n(C)c1=O (stereo not given) | -102% (inactive) | 122
Cc1cc2ccccc2n1CCNC(=O)c1ccc(S(=O)(=O)N2CCOCC2)cc1 | -41.3% (inactive) | 101
CNC(=O)NCCN1CCCC1=O | -83.1% (inactive) | 123

target: Voltage-gated potassium channel subunit beta-2 (Rattus norvegicus) (UniProt P62483); assay: inhibitors of rat Kvbeta2 reductase activity – biochemical, NADPH fluorescence, primary screen (AID 622;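 active = fluorescence slope higher than the sample average by over 3 SD, cut at about -0.22 in these data, passing the limit was not always enough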;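 also: slope of raw intensity against log time taken from 70 to 1610 s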); conditions: recombinant KvBeta, 4-cyanobenzaldehyde reduction, at 10 µM, stronger effect = higher value
Sequence (P62483 whole entry, looked up): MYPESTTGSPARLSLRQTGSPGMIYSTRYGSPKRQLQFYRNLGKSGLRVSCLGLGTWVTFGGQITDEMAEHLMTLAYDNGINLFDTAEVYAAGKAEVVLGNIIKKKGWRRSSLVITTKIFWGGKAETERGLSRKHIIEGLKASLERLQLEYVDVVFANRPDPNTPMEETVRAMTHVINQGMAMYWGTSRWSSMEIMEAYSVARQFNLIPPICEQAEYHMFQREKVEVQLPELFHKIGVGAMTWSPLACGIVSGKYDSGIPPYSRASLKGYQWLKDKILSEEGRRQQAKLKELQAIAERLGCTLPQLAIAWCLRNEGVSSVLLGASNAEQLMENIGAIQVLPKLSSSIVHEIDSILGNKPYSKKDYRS

Structure (SMILES) | fluorescence slope
Cc1cc(C)n(C(=O)C23CC4CC(CC(C4)C2)C3)n1 | -0.514 (inactive)
Nc1nc2n(n1)C(c1cccc(Cl)c1)CC(c1ccc(F)cc1)N2 (stereo not given) | -0.42 (inactive)
O=C(Nc1ccc(N2CCCC2)cc1)c1ccc(Br)o1 | -0.398 (inactive)
CCOC(=O)c1cccc(NC(=O)C2CCN(S(=O)(=O)c3cccs3)CC2)c1 | -0.634 (inactive)
CC(=O)C1=C(C)OC(N)=C(C#N)C1c1ccncc1 (stereo not given) | -0.616 (inactive)
O=C(CN1CCN(C2CCCCC2)CC1)Nc1ccccc1-c1ccccc1 | -0.609 (inactive)
CC1(C)Cc2c(c(=S)nc(-c3ccccc3)n2CCO)CO1 | -0.501 (inactive)
COCCCNC(=O)CC1Oc2ccccc2NC1=O (stereo not given) | -0.54 (inactive)
CC1(C)CC(=O)CC(C)(C)N1OC(=O)c1ccccn1 | -0.495 (inactive)
O=C1OC(N2CCN(c3ccccn3)CC2)c2ccccc21 (stereo not given) | -0.633 (inactive)
c1cncc(-c2nc3c4ccccc4nc(N4CCC(N5CCCCC5)CC4)n3n2)c1 | -0.455 (inactive)
C=Cn1c(N2CCOCC2)nc2c1c(=O)[nH]c(=O)n2C | -0.412 (inactive)
CC(C)(C)C1=Nn2c(nnc2-c2n[nH]c3c2CCC3)SC1 | -0.521 (inactive)
CCCCc1nc2ccccc2n2cc3c(=O)n(C)c(=O)n(C)c3c12 | -0.524 (inactive)
O=C(NC1CCCCC1)N(Cc1ccc(F)cc1)Cc1nc2ccccc2c(=O)[nH]1 | -0.333 (inactive)
Cc1ccc(S(=O)(=O)CC(=O)N2CCCCCC2)cc1 | -0.504 (inactive)
O=C(NCC1COc2ccccc2O1)c1ccc(NC(=O)c2ccco2)cc1 (stereo not given) | -0.435 (inactive)
CCOC(=O)N1CCN(Cc2nc3c(c(=O)[nH]c(=O)n3C)n2Cc2cc(C)ccc2C)CC1 | -0.505 (inactive)
CCOC(=O)N1CCC(N2C(=O)c3ccccc3C2Nc2cccnc2)CC1 (stereo not given) | -0.6 (inactive)
O=c1/c(=C/c2ccco2)sc2nc(-c3ccccc3Br)nn12 | -0.585 (inactive)

Structure (SMILES) | fluorescence slope
CCOc1cc(NC(=O)c2ccccn2)c(OCC)cc1NC(=O)CC(C)C | -0.615 (inactive)
CC1(C)CC(=O)C=C(NCCN2CCN(C(=O)Nc3ccccc3)CC2)C1 | -0.412 (inactive)
Cc1ccccc1CN1CCN(C(=O)c2cccc(F)c2)CC1 | -0.411 (inactive)
Cn1c(=O)[nH]c(=O)c2c1nc(N1CCCCCC1)n2CCCSc1nc2ccccc2o1 | -0.609 (inactive)
COc1cccc(C2CC(c3ccccc3)n3ncnc3N2)c1 (stereo not given) | -0.6 (inactive)
C=CCNC(=O)c1ccc(Cl)cc1Cl | -0.478 (inactive)
COc1ccccc1NC(=O)NC1(C(=O)N2CCC(O)CC2)CCCCC1 | -0.605 (inactive)
Nc1scc(-c2ccncc2)c1Cl | -0.386 (inactive)
CC1CCCN(S(=O)(=O)c2ccc(C(=O)Nc3nnc(-c4ccccc4Cl)o3)cc2)C1 (stereo not given) | -0.468 (inactive)
CCOc1ccccc1OCCn1nnc2ccccc21 | -0.443 (inactive)
COc1ccc(CCN2C(=O)CCC2(C)C(=O)NCc2cccnc2)cc1OC (stereo not given) | -0.602 (inactive)
COC(=O)c1ccccc1S(=O)(=O)N(CCCO)Cc1cc2c(C)ccc(C)c2[nH]c1=O | -0.501 (inactive)
CCCCn1c(CN(C)Cc2ccccc2)nc2c1c(=O)n(C)c(=O)n2C | -0.605 (inactive)
CCn1c(SCC(=O)c2ccc(Cl)cc2)nnc1-c1ccoc1C | -0.503 (inactive)
Cn1c(=N)c(S(=O)(=O)c2ccccc2)cc2c(=O)n3ccccc3nc21 | -0.517 (inactive)
CN(CC(=O)N1CCCCC1)S(=O)(=O)c1cccc2cccnc12 | -0.531 (inactive)
O=C(NCc1ccc2c(c1)OCO2)C1CCC(CNc2c(N3CCCCC3)c(=O)c2=O)CC1 (stereo not given) | -0.595 (inactive)
Cn1c(=O)c2c(nc(NCC3CCCO3)n2C)n(C)c1=O (stereo not given) | -0.609 (inactive)
Cc1cc2ccccc2n1CCNC(=O)c1ccc(S(=O)(=O)N2CCOCC2)cc1 | -0.603 (inactive)
CNC(=O)NCCN1CCCC1=O | -0.335 (inactive)
